# Compound activity: PubChem, National Center for Advancing Translational Sciences (NCATS)
# Compounds with a hit are over-represented: about 8.3% of the library has one in this group of screens.
# HCV inhibitor = blocks hepatitis C virus; Huh7.5.1 HCVcc-Cre infection, luciferase reporter, 44 h; Potency, µM (top dose mostly 41.8 µM), for inactives: at the top dose activity change, negative = inhibition, usual class: inhibitors; hit rate 3.4% among 340,000; AID 651820; further: potency means the concentration at half of the fitted maximal effect
#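 Luciferase read-out (15 sec integration) after a 15 min room-temperature substrate step quantifies HCVcc-Cre infection. Cells, 1,000 per well, had compound added 4 h post-plating, then virus at ~0.5 moi, and were cultured 44 h.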
# FBPA Giardia inh = blocks Giardia fructose-bisphosphate aldolase activity; Potency, µM (series often up to 59.6 µM), inactives show at the top dose activity, negative = inhibition, actives largely listed as inhibitors; purified Giardia FBPA; A8B2U2; hit rate 0.71% among 290,000; further: potency means the concentration at half of the fitted maximal effect; nearly all actives have a fitted effect of over 55% in size
# Target sequence (A8B2U2 whole entry, looked up): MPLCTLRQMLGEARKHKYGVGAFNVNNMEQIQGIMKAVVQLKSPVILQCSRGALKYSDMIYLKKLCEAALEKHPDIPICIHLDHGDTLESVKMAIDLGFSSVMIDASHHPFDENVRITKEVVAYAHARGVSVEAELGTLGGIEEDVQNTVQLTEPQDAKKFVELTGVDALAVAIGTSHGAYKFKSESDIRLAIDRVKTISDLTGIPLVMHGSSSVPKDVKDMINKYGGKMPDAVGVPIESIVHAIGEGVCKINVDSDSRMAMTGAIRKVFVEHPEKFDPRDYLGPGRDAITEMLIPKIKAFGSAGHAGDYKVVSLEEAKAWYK
#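 40 nM FBPA preincubated 10 min at RT with compound (up to 57.5 uM final), then substrate plus GAPDH/TPI/NAD/arsenate coupling and diaphorase/resazurin added. Fluorescence read after 20 min at RT, 525/598 nm.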
# FMDV inh = blocks foot and mouth disease virus; FMDV antiviral cell-based qHTS; Potency, µM (doses to about 57.9 µM), for the others: at the highest dose activity change, negative = inhibition, most hits filed as inhibitors; hit rate 1.2% among 410,000; AID 1159524; calls by dose curve; tested in HEK293T cells; further: read-out not given here; potency means the concentration at half of the fitted maximal effect; nearly all actives have a fitted effect of over 45% in size
# HCMV antiviral = inhibitors of human cytomegalovirus; HFF cells, HCMV-luciferase reporter, 72 h; stronger effect = lower value; hit rate 4.5% among 410,000; AID 1259415; activity change, negative = inhibition, % at 57.5 µM; in the data active means activity change below about -60%; inconclusive means no clear call, values can overlap the other calls; inactive means above about -39%
#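 After 16 h attachment at 37C, HFF cells received test compound and HCMV-luciferase (1 PFU/cell); reporter luminescence read 72 h later, data normalized against buffer-only and known inhibitor Salinomycin.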
# Lassa entry inh = blocks Lassa virus binding to or entry into cells. Lassa virus pseudotype entry inhibition, cell reporter. Potency, µM (top dose mostly 37.9 µM), inactives show at the highest dose activity change, negative = inhibition, most hits filed as inhibitors. hit rate 1.2% among 300,000. AID 540256; calls by dose curve; tested in HEK293 cells; further: potency means the concentration at half of the fitted maximal effect; nearly all actives have a fitted effect of over 50% in size
# Marburg entry inh = Marburg virus entry inhibition | hit rate 1.8% among 300,000 | Potency, µM (highest dose often 37.8 µM), for the others: at the highest dose activity change, negative = inhibition, actives largely listed as inhibitors | Marburg virus pseudotyped entry inhibition, cell reporter; calls by dose curve; tested in HEK293 cells; further: potency means the concentration at half of the fitted maximal effect
# * = called active by the depositor; ? = inconclusive; / = not tested or not shown; [ ] = dose if it differs, or a comment. Unless noted, the call rests on the fitted dose curve; in most records, active means well fitted curve in the direction sought with a large enough effect; inconclusive means small, poorly fitted or top-dose-only effect, or another doubt; inactive means no such curve, though single readings can be large; an effect the other way counts as inactive or inconclusive. On the % scale 0 is the no-effect control and ±100 the full control effect.
SMILES,HCV inhibitor,FBPA Giardia inh,FMDV inh,HCMV antiviral,Lassa entry inh,Marburg entry inh
Cc1ccc(NC(=O)CCNC(=O)Cn2cnc3ccccc3c2=O)cc1F,6%,-3%,6%,14,2%[46.1 µM],9%[46.1 µM]
N#CC(C#N)c1ccnc2ccccc12,/,/,-29%,-78*,/,/
CCCCSc1nnc2n(-c3ccc(OC)cc3)c(=O)c3c4c(sc3n12)COC(C(C)C)C4 (centres undefined),/,/,?,29,-4%[46.1 µM],0%[46.1 µM]
C=CCOC(=O)C(C(C)=O)C(NC(=O)OC)c1cccc(F)c1 (centres undefined),/,-1%[12.9 µM],/,/,/,12%[14.2 µM]
COc1ccc(OC)c(NC(=O)COC(=O)c2c3c(nc4ccccc24)CCCC3)c1,0.89µM*,-5%,?,-32,21µM*,5.2µM*
CC1(C)CCC[C@]2(C)[C@H]3Cc4cc(O)ccc4O[C@]3(C)CC[C@@H]12,?,/,0%,-88*,/,/
C[C@@H]1[C@H](C)CC[C@@]2(C(=O)O[C@H]3O[C@@H](CO[C@H]4O[C@@H](CO)[C@@H](O[C@H]5O[C@@H](C)[C@@H](O)[C@@H](O)[C@@H]5O)[C@@H](O)[C@@H]4O)[C@@H](O)[C@@H](O)[C@@H]3O)CC[C@]3(C)C(=CC[C@H]4[C@@]5(C)C[C@@H](O)[C@@H](O)[C@](C)(CO)[C@@H]5CC[C@@]43C)[C@@H]12,/,-3%[21.7 µM],/,/,/,/
COc1ccc(-c2cc3nc(C)c(CCC(=O)N4CCN(c5ccccc5F)CC4)c(C)n3n2)c(OC)c1,/,/,?,-4,10%[46.1 µM],6%[46.1 µM]
Cc1ccc(NC(=O)c2cc(C)n(-c3cccc(C)c3)c2C)cc1,?,?,10%,-5,10µM*,6.5µM*
O=C1COc2ccc(-c3cc(-c4ccccc4)c4c(n3)-c3cc(Cl)ccc3OC4)cc2N1,/,/,-10%,17,-18%[46.1 µM],8%[46.1 µM]
Cc1ccc(Nc2cc(C)nc(-c3ccccc3O)n2)cc1,?,-6%,32%,26,8%,?
COc1cc(C(=O)Nc2cc3c(cc2C)n(C)c(=O)c(=O)n3C)cc(OC)c1OC,/,/,-12%,-8,15%[46.1 µM],25%[46.1 µM]
Nc1ccc(C(=O)N/N=C/c2ccc(N3CCOCC3)s2)cc1,5%,/,8%,-5,/,/
O=C(Nc1ccccc1)c1cc2ccccc2o1,-4%,-22%,-15%,100,10µM*,?
CC(C)(C)CNC(=O)C1(C)CCN1C(=O)c1ccccc1CCc1ccccc1 (centres undefined),/,/,-14%,-15,/,/
Cc1cc(C)cc(NC(=O)COc2ccc(C(=S)N3CCOCC3)cc2)c1,?,1%,-24%,-62*,0%,?
CN(C)c1ccc(Nc2nc(N)c3ccccc3n2)cc1,?,?,7.1µM*,-30,0.89µM*,0.63µM*
O=C(c1cc(COc2ccc(F)cc2F)on1)N1CCCC(c2ccccc2)C1 (centres undefined),?,1%,14%,-63*,7.1µM*,?
CC1(C)CC(=O)C=C(NC2=CC3OC(c4ccccc4)OCC3OC2=O)C1 (centres undefined),?,1%,8.9µM*,-8,?,14µM*
CCOc1ccc2nc(SCC#N)c(C#N)cc2c1,-15%,-5%,0%,-68*,-8%,?
S=C(NCc1ccccc1)NNc1nc2ccccc2[nH]1,-3%,-22%,-4%,-70*,?,?
COc1ccc(OC2CCN(S(=O)(=O)c3ccc(OC)cc3)CC2)cc1,?,-10%,?,?,?,-29%[46.1 µM]
CC(C)(C)c1ccc(C(=O)N2CCN(c3nc4ccccc4o3)CC2)cc1,10µM*,2%,?,-4,/,/
Cn1nc(C(F)(F)F)c(C(=O)Nc2ccc(F)cc2F)c1Oc1cccc(Cl)c1,?,5%,?,-20,-2%,-8%
C[C@H]1C2=C3C(CC[C@H]4C(OCc5ccc(F)cc5C(F)(F)F)OC[C@](C)([C@@H]34)N(C(=O)OC(C)(C)C)C2)C2COC(=O)OCC21 (some centres undefined),/,1%,/,/,/,/
CCC1CCc2sc(C(=O)N(C)CC(=O)Nc3ccc(N4CCOCC4)cc3)cc2C1 (centres undefined),-1%,/,-14%,-15,0%,-1%
COc1cccc(CN(C)C(=O)c2ccccc2SCC(=O)N2CCCC2)c1,-4%,/,17%,-32,?,-4%
Cc1ccc(-c2nc3ccccc3[nH]2)cc1NC(=O)COc1ccccc1[N+](=O)[O-],/,/,0%,-88*,?,-17%[46.1 µM]
CN(C)c1ccc(-c2n[nH]c(=S)n2-c2ccccc2)cc1,-5%,6%,-7%,15,-22%[46.1 µM],-23%[46.1 µM]
O=C(Nc1nc(-c2cc3ccccc3o2)cs1)c1ccc(S(=O)(=O)N2CCCC2)cc1,?,3%,?,-84*,?,?
